PubChem BioAssay (Tox21)
Records with an inconclusive call do not appear. The source made the active and inactive calls. Unless noted, calls follow the shape of the dose curve; as a rule, active = well fitted curve in the direction sought with a large enough effect in the repeat runs; inconclusive = weak or mixed curves; inactive = no such curve, though single readings can be large; an effect the other way counts as inactive or inconclusive.

Key:
[1] = qHTS assay to test for compound auto fluorescence at 535 nm (green) in HEK293 cells (AID 720680)
[2] = qHTS assay to test for compound auto fluorescence at 460 nm (blue) in HEK293 cell free culture (AID 720681)
Outline: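 Blue fluorescence (Ex 405/Em 460 nm, triamterene-equivalent) was read immediately after pin transfer of compound or DMSO into medium (DMEM, 10% FBS) without cells.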

[3] = qHTS assay to test for compound auto fluorescence at 535 nm (green) in HEK293 cell free culture (AID 720682)
Outline: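 No cells present: wells hold DMEM supplemented with 10% FBS, into which compound or vehicle is pinned. Green emission is then recorded (485 nm excitation, 535 nm emission) and scaled to fluorescein.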

[4] = qHTS assay to test for compound auto fluorescence at 590 nm (red) in HEK293 cell free culture (AID 720683)
Outline: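 Red-channel autofluorescence of compounds in culture medium (DMEM, 10% FBS), no cells, measured at 540/590 nm. Rose Bengal sodium is the reference fluorophore for equivalence.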

[5] = qHTS assay to test for compound auto fluorescence at 590 nm (red) in HepG2 cell free culture (AID 720684)
Outline: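 Cell-free; medium MEM + 10% FBS; compound or DMSO added by pintool; read Ex 540/Em 590 nm; Rose Bengal sodium as red reference fluorophore.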

[6] = qHTS assay to test for compound auto fluorescence at 535 nm (green) in HepG2 cell free culture (AID 720686)
[7] = qHTS assay to test for compound auto fluorescence at 460 nm (blue) in HepG2 cells (AID 720687)
Outline: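 Blue-channel autofluorescence (Ex/Em 405/460 nm, triamterene-equivalent) was measured after 1 hr compound exposure at 37 C, 5% CO2. Cells were HepG2, plated overnight at 37 C in MEM plus 10% FBS.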

[8] = qHTS assay for identifying genotoxic compounds that show differential cytotoxicity against isogenic chicken DT40 cell lines with known DNA damage response pathways - wild type cell line (AID 743012); also: nearly all actives have a fitted effect of over 60% in size; also: potency is read from the fitted curve at half-maximal effect
Outline: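 300 wt DT40 cells/well; cpd (DMSO) pintool-transferred after ~0.5 h at 37 C/5% CO2; 40 h incubation; CellTiter-Glo added, 30 min RT; luminescence read.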

[9] = qHTS assay for identifying genotoxic compounds that show differential cytotoxicity against isogenic chicken DT40 cell lines with known DNA damage response pathways - Rev3 mutant cell line (AID 743014); also: nearly all actives have a fitted effect of over 55% in size; also: potency is read from the fitted curve at half-maximal effect
[10] = qHTS assay for identifying genotoxic compounds that show differential cytotoxicity against isogenic chicken DT40 cell lines with known DNA damage response pathways - Rad54/Ku70 mutant cell line (AID 743015); also: nearly all actives have a fitted effect of over 60% in size; also: potency is read from the fitted curve at half-maximal effect
[11] = qHTS assay to identify small molecule antagonists of the androgen receptor (AR) signaling pathway - cell viability counter screen (AID 743033; also: nearly all actives have a fitted effect of over 45% in size)
[12] = qHTS assay to identify small molecule antagonists of the androgen receptor (AR) signaling pathway using the MDA cell line - cell viability counter screen (AID 743041; also: nearly all actives have a fitted effect of over 45% in size)
Outline: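 Viability read by CellTiter-Fluor fluorescence in the same wells as the antagonist screen, added after 15.5 h of a 16 h, 37C exposure. Human breast carcinoma MDA-kb2 AR-luc cells, compounds co-dosed with agonist R1881.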

[13] = target: Glucocorticoid receptor (Homo sapiens) (UniProt P04150); assay: qHTS assay to identify small molecule agonists of the glucocorticoid receptor (GR) signaling pathway (AID 720691; active = well fitted activation curve with a large enough effect in the signal ratio in the repeat runs, not every such curve was filed as active; the % refers to the signal ratio)
Sequence of Glucocorticoid receptor (Homo sapiens) (P04150 whole entry, looked up): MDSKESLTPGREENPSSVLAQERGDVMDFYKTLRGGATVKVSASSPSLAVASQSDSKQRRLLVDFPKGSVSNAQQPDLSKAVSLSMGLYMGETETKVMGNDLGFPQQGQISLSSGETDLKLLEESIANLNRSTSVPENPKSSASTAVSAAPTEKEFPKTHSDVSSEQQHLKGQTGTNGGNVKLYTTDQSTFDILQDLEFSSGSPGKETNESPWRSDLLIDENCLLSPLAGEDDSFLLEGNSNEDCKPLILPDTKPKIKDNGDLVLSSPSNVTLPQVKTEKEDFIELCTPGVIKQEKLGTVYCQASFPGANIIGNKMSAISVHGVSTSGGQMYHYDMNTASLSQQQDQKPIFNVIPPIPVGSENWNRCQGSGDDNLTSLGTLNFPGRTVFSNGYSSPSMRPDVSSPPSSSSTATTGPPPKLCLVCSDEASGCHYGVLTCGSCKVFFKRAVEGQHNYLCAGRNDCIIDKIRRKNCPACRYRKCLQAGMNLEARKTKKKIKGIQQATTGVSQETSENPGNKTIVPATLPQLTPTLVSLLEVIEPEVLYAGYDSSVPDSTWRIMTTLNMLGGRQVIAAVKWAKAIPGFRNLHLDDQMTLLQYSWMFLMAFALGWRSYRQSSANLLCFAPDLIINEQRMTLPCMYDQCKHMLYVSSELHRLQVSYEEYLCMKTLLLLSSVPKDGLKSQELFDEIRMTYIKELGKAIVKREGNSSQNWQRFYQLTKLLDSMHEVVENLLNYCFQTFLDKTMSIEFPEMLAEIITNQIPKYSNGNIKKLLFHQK
Outline: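 A HeLa cervical cancer line expressing GR and a glucocorticoid response element-driven beta-lactamase gene is treated with compounds for 18 h; LiveBLAzer B/G FRET substrate is then applied and fluorescence read.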

[14] = qHTS assay to identify small molecule antagonists of the glucocorticoid receptor (GR) signaling pathway - cell viability counter screen (AID 720693); also: nearly all actives have a fitted effect of over 55% in size
[15] = qHTS assay to identify small molecule antagonists of the thyroid receptor (TR) signaling pathway - cell viability counter screen (AID 743064); also: nearly all actives have a fitted effect of over 50% in size
Outline: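 Rat GH3 pituitary tumor cells stably expressing two TR response elements driving luciferase were plated, rested 4 h, then dosed with library compounds and T3 (1 nM final). After 23.5 h at 37 °C, CellTiter-Fluor was added for 30 min and fluorescence recorded.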

[16] = qHTS assay to test for compound auto fluorescence at 460 nm (blue) in HepG2 cell free culture (AID 720685)
Outline: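 Cell-free plates of MEM plus 10% FBS received 23 nL compound or DMSO vehicle; blue-channel (405/460 nm) intensity scored against triamterene as reference fluorophore.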

[17] = target: Glucocorticoid receptor (Homo sapiens) (UniProt P04150); assay: qHTS assay to identify small molecule antagonists of the glucocorticoid receptor (GR) signaling pathway (AID 720692; active = well fitted inhibition curve with a large enough effect in the signal ratio in the repeat runs, not every such curve was filed as active; the % refers to the signal ratio)
Outline: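 GRE-bla HeLa line, dex-stimulated (5 nM final). Compound exposure 18 h, 37 C. Beta-lactamase FRET read after 2 h RT substrate.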

[18] = target: Androgen receptor (Homo sapiens) (UniProt P10275); assay: qHTS assay to identify small molecule antagonists of the androgen receptor (AR) signaling pathway (AID 743035; active = well fitted inhibition curve with a large enough effect in the signal ratio in the repeat runs, not every such curve was filed as active; the % refers to the signal ratio; also: potency is read from the fitted curve at half-maximal effect)
Sequence of Androgen receptor (Homo sapiens) (P10275 whole entry, looked up): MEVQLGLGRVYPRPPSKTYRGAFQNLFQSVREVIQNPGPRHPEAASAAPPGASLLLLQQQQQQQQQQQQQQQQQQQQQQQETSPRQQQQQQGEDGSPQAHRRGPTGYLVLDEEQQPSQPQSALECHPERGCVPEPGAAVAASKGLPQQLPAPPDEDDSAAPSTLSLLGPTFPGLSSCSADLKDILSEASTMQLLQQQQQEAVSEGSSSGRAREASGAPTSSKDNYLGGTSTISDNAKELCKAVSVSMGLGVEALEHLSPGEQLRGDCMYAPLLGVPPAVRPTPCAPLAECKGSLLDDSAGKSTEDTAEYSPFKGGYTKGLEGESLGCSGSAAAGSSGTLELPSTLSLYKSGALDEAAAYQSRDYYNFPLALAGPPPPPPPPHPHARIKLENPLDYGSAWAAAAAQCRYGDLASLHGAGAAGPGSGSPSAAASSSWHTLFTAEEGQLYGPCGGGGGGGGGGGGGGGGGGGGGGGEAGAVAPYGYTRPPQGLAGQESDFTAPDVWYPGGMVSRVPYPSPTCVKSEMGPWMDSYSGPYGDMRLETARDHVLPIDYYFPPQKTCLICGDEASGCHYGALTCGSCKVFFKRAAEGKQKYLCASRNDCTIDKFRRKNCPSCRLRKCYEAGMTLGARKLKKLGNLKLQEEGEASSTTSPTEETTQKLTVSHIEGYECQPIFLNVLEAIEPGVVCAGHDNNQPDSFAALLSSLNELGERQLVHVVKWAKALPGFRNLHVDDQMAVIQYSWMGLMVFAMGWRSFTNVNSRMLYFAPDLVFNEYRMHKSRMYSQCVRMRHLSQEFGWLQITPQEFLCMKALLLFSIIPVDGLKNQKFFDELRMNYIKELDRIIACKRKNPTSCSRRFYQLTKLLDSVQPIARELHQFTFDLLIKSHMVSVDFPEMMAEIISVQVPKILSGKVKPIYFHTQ
Outline: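 In this cell-based reporter screen, compounds were tested in concentration series against R1881-activated HEK293 cells expressing beta-lactamase under UAS control; after 16 h at 37C, FRET substrate was added and fluorescence read 2 h later.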

[19] = target: Androgen receptor (Homo sapiens) (UniProt P10275); assay: qHTS assay to identify small molecule agonists of the androgen receptor (AR) signaling pathway (AID 743036; active = well fitted activation curve with a large enough effect in the signal ratio in the repeat runs, with a control signal flat, not every such curve was filed as active; the % refers to the signal ratio)
Outline: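 Quantitative HTS of the Tox21 10K library in HEK293 cells bearing a stably integrated UAS-controlled beta-lactamase reporter. Compound exposure lasted 16 h at 37C. Reporter activity was detected by FRET substrate fluorescence after 2 h at room temperature.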

[20] = target: Androgen receptor (Homo sapiens) (UniProt P10275); assay: qHTS assay to identify small molecule agonists of the androgen receptor (AR) signaling pathway using the MDA cell line (AID 743040; also: nearly all actives have a fitted effect of over 20% in size)
Outline: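 Luciferase agonist assay: 16 h compound exposure at 37C without CO2 in MDA-kb2 AR-luc cells, whose MMTV promoter responds to both AR and GR. Luminescence measured after 30 min room-temperature incubation with ONE-Glo.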
% is scaled to controls: 0 for no effect and ±100 for the full control effect.

CC(Cl)(Cl)Cl
inactive: outcome [1] | outcome [2] | outcome [3] | outcome [4] | outcome [5] | outcome [6] | outcome [7] | Potency [8] | Potency [9] | Potency [10] | Potency [11] | Potency [12]

CCN[C@@H](C)Cc1cccc(C(F)(F)F)c1
active: Potency [9] 16.9 µM | Potency [10] 21.3 µM
inactive: outcome [1] | outcome [2] | outcome [3] | outcome [4] | outcome [5] | outcome [6] | outcome [7] | Potency [13] | Potency [14] | Potency [11] | Potency [12] | Potency [15]

O=C(O)c1c(Cl)ccc2cc(Cl)cnc12
inactive: outcome [1] | outcome [2] | outcome [3] | outcome [4] | outcome [5] | outcome [6] | outcome [7] | Potency [13] | Potency [14] | Potency [8] | Potency [9] | Potency [10] | Potency [11] | Potency [12]

O=C(Cl)CCl
inactive: outcome [1] | outcome [2] | outcome [3] | outcome [4] | outcome [5] | outcome [16] | outcome [6] | outcome [7] | Potency [8] | Potency [9] | Potency [10] | Potency [11] | Potency [12] | Potency [15]

CC[C@@H](CO)NC(=O)[C@@H]1C=C2c3cccc4c3c(cn4C)C[C@H]2N(C)C1
active: Potency [8] 13.3 µM
inactive: outcome [1] | outcome [2] | outcome [3] | outcome [4] | outcome [5] | outcome [6] | outcome [7] | Potency [11] | Potency [12]

CN(C)C(=O)Oc1cc(OC(=O)N(C)C)cc(C(O)CNC(C)(C)C)c1 (configuration not stated)
inactive: fluorescence, % of fluorescein [1] 0.102% [at 18.6 µM] | fluorescence, % of fluorescent control [2] 0.0217% [at 18.6 µM] | activity change [3] -0.0374% [at 18.6 µM] | fluorescence, % of fluorescent control [4] -0.0016% [at 18.6 µM] | fluorescence, % of Rose Bengal [5] -0.0966% [at 18.6 µM] | fluorescence, % of fluorescein control [6] -0.0661% [at 18.6 µM] | fluorescence, % of fluorescent control [7] 0.0969% [at 18.6 µM] | Potency [13] | Potency [17] | Potency [14] | Potency [8] | Potency [9] | Potency [10] | Potency [11] | Potency [18] | outcome [19] | outcome [20] | Potency [12] | Potency [15]

CC(C)N(Cc1ccccc1)C(=O)C(C)(C)C
inactive: outcome [1] | outcome [2] | outcome [3] | outcome [4] | outcome [5] | outcome [6] | outcome [7] | Potency [14] | Potency [11] | Potency [18] | outcome [19] | outcome [20] | Potency [12] | Potency [15]
active: Potency [8] 61.1 µM

C=C(Cl)CSC(=S)N(CC)CC
active: Potency [8] 33.5 µM | Potency [9] 66.8 µM | Potency [10] 53 µM
inactive: outcome [1] | outcome [2] | outcome [3] | outcome [4] | outcome [5] | outcome [6] | outcome [7] | Potency [14] | Potency [11] | Potency [12]

CC(Cc1ccccc1)NCCn1cnc2c1c(=O)n(C)c(=O)n2C (configuration not stated)
active: Potency [8] 67.7 µM
inactive: outcome [1] | outcome [2] | outcome [3] | outcome [4] | outcome [5] | outcome [6] | outcome [7] | Potency [13] | Potency [17] | Potency [14] | Potency [9] | Potency [11] | Potency [12]

S=C=S
inactive: outcome [1] | outcome [2] | outcome [3] | outcome [4] | outcome [5] | outcome [6] | outcome [7] | Potency [13] | Potency [17] | Potency [8] | Potency [9] | Potency [10] | Potency [11] | Potency [12]

CCOC1Oc2ccc(OS(C)(=O)=O)cc2C1(C)C (configuration not stated)
inactive: outcome [1] | outcome [2] | outcome [3] | outcome [4] | outcome [5] | outcome [16] | outcome [6] | outcome [7] | Potency [14] | outcome [19] | outcome [20] | Potency [15]
active: Potency [10] 54 µM | Potency [18] 43.3 µM

O=C(Cl)OCc1ccccc1
inactive: outcome [1] | outcome [2] | outcome [3] | outcome [4] | outcome [5] | outcome [6] | outcome [7] | Potency [13] | Potency [17] | Potency [14] | Potency [8] | Potency [9] | Potency [10] | Potency [11] | Potency [12]

CN1C(=O)COc2c(C(=O)NC3CN4CCC3CC4)cc(Cl)cc21 (configuration not stated)
inactive: outcome [1] | outcome [2] | outcome [3] | outcome [4] | outcome [5] | outcome [6] | outcome [7] | Potency [14] | Potency [8] | Potency [9] | Potency [10] | Potency [11] | Potency [12]

CC(C)(N)Cc1ccc(Cl)cc1
inactive: outcome [1] | outcome [2] | outcome [3] | outcome [4] | outcome [5] | outcome [6] | outcome [7] | Potency [10] | Potency [11] | Potency [12]

CC(C)(C)C(=O)C(Cl)Cl
inactive: outcome [1] | outcome [2] | outcome [3] | outcome [4] | outcome [5] | outcome [6] | outcome [7] | Potency [8] | Potency [10] | Potency [11] | Potency [12] | Potency [15]

CNC(=O)NC(O)C(Cl)(Cl)Cl (configuration not stated)
inactive: outcome [1] | outcome [2] | outcome [3] | outcome [4] | outcome [5] | outcome [16] | outcome [6] | outcome [7] | Potency [8] | Potency [9] | Potency [10] | Potency [11] | Potency [18] | outcome [19] | outcome [20] | Potency [12] | Potency [15]

O=C(O)C(Cl)Br (configuration not stated)
inactive: outcome [1] | outcome [2] | outcome [3] | outcome [4] | outcome [5] | outcome [6] | outcome [7] | Potency [13] | Potency [14] | Potency [8] | Potency [9] | Potency [10] | Potency [11] | Potency [12] | Potency [15]

CCOC(=O)NC(C)(C)Cc1ccc(Cl)cc1
inactive: outcome [1] | outcome [2] | outcome [3] | outcome [4] | outcome [5] | outcome [6] | outcome [7] | Potency [13] | Potency [17] | Potency [14] | Potency [9] | Potency [11] | Potency [18] | outcome [19] | outcome [20] | Potency [12] | Potency [15]
